Assay outcomes as filed in PubChem BioAssay.
HP1b chromo inh: blocks HP1-beta chromodomain binding to methylated histone tails; 390,000 compounds, 0.56% hits; AID 540317; AlphaScreen HP1-beta / biotin-H3K9me3 peptide binding; Potency, µM (doses to about 114 µM), actives largely listed as inhibitors; P83916; note: nearly all actives have a fitted effect of over 70% in size
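HP1-beta protein (50 nM final) preincubated 30 min at room temperature with biotinylated H3(1-18)K9me3 peptide (50 nM) in PBS pH 7.4, 0.01% Tween-20, then compound added for 30 min. AlphaScreen streptavidin donor/nickel chelate acceptor beads (10 ug/mL final), 30 min dark, luminescence read.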
JMJD2A Tudor: JMJD2A Tudor domain (human) inhibition; O75164; AlphaScreen JMJD2A-Tudor / H3K4me3 peptide binding; 390,000 compounds, 4.4% hits; Potency, µM (series often up to 114 µM), usual class: inhibitors; note: nearly all actives have a fitted effect of over 50% in size
BAZ2B block: inhibitors of human BAZ2B bromodomain; AlphaScreen BAZ2B-H3K14Ac peptide displacement; 360,000 compounds, 4.4% hits; Potency, µM (titrated, usually from 114 µM), actives largely listed as inhibitors; Q9UIF8; note: nearly all actives have a fitted effect of over 60% in size
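AlphaScreen displacement of biotin-H3(5-23)K14Ac peptide (50 nM final) from BAZ2B (50 nM final) in PBS pH 7.4, 0.01% Tween-20; complex preformed 30 min RT, then compounds (top 110 uM) 30 min RT, beads 20 min dark.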
VDR inh: vitamin D3 receptor (human) inhibition; P11473; VDR-SRC2-3 peptide fluorescence polarization, 2 h; Potency, µM, hits mostly inhibitors; 400,000 compounds, 0.93% hits; AID 504847
Target sequence (P11473 whole entry, looked up): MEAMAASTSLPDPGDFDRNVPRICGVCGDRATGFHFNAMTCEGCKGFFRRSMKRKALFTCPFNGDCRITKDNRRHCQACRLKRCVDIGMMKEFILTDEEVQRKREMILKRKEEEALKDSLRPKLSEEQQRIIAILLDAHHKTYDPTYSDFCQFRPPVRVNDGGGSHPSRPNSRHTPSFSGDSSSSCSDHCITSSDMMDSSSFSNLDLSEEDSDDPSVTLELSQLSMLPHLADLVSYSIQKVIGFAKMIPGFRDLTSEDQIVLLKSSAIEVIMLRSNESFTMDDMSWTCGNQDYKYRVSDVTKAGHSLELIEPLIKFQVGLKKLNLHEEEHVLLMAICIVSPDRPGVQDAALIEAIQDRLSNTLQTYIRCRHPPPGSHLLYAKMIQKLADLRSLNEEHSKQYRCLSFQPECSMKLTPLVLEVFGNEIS
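Two reagent solutions held at 4 deg C in the dark were dispensed, compounds pinned at 23 nl, and the mixture incubated 2 h at room temperature. Read-out: fluorescence polarization of VDR–SRC2-3 peptide binding.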
PLK1 PBD inh: inhibitors of human PLK1 polo-box domain binding; Plk1 PBD binding of FITC phosphopeptide, fluorescence polarization; P53350; 360,000 compounds, 2.8% hits; Potency, µM, most hits filed as inhibitors; AID 720504; note: series mostly up to about 57 µM; nearly all actives have a fitted effect of over 65% in size
G9a block: G9a (human) methyltransferase inhibition | G9a H3K9 monomethylation, AlphaScreen, 2 h | Q96KQ7 | AID 504332 | Potency, µM (series often up to 102 µM), usual class: inhibitors | 350,000 compounds, 8.8% hits; note: nearly all actives have a fitted effect of over 75% in size
Target sequence (Q96KQ7 913-1193 limits assumed): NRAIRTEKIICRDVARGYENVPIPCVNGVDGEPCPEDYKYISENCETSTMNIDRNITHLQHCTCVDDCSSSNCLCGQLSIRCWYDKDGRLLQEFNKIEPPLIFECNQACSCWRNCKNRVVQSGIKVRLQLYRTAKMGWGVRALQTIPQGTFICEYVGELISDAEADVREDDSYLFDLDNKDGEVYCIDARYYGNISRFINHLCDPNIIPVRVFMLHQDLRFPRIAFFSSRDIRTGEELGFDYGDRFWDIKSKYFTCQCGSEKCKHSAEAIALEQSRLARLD
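Using a bead-based AlphaScreen, monomethylated H3K9 product from 2 h room-temperature reactions (G9a 20 nM, peptide 500 nM, SAM 20 uM) was detected with 0.5 ug/mL rabbit anti-H3K9me1 antibody.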
Of the large screens only hits and unclear results are named; the others gave an inactive call; ! = not confirmed by another sample. Shown are actives, neighbours in structure and some others; about 11% of the full set was active somewhere. Calls come from the whole dose curve; as a rule, active = well fitted curve in the direction sought with a large enough effect; inconclusive = small, poorly fitted or top-dose-only effect, or another doubt; inactive = no such curve, though single readings can be large; an effect the other way counts as inactive or inconclusive.

Nc1ccc(N=Nc2ccccc2)c(N)n1	BAZ2B block inconclusive, G9a block 11.2µM
COc1cccc(C(=O)O/N=C(\N)c2ccccn2)c1OC	JMJD2A Tudor inconclusive, VDR inh inconclusive, PLK1 PBD inh 23.8µM
CC(C)[C@@H](C(=O)OCC(=O)Nc1ccc2c(c1)OCO2)N1C(=O)c2ccccc2C1=O	JMJD2A Tudor inconclusive, G9a block inconclusive
CCOc1ccccc1C(=O)NCC(c1ccc(N(C)C)cc1)N1CCc2ccccc21 (stereo unspecified)	HP1b chromo inh inconclusive, JMJD2A Tudor 10µM, BAZ2B block 5.6µM, G9a block 13µM (no result: PLK1 PBD inh)
O=C(c1cc2ccccc2o1)N1CCN=C1SCc1cccnc1	none
N#Cc1c(NC(=O)CSc2ncc(-c3ccccc3)n2CC2CCCO2)sc2c1CCCC2 (stereo unspecified)	JMJD2A Tudor inconclusive, BAZ2B block inconclusive, G9a block 11µM
COc1ccc(-c2nc3cnc(N4CCN(C)CC4)nc3n(Cc3ccc(F)cc3)c2=O)cc1	none (no result: HP1b chromo inh, JMJD2A Tudor, BAZ2B block, PLK1 PBD inh)
CN(C)/C=C1\C(=O)NN=C1c1ccccc1	G9a block 50.1µM
COc1ccc(CN2CCNC(=O)C2CC(=O)NCc2cc(C)n(C)n2)c(F)c1 (stereo unspecified)	G9a block 25µM
COc1ccc(/C=N/N2CCN(c3ccccc3OC)CC2)cc1Br	JMJD2A Tudor inconclusive, BAZ2B block 39.8µM
COc1ccccc1CNC(=O)C1=CCN(S(=O)(=O)c2ccc(C)cc2)CC1	G9a block 50µM
Cc1cc(C)cc(-n2cccc2/C=C2/C(=N)N3C(=NC2=O)SN=C3S(C)(=O)=O)c1	JMJD2A Tudor inconclusive, BAZ2B block 56.2µM, VDR inh inconclusive, G9a block inconclusive
Cc1c(NC(=O)c2ccc3c(c2)OCO3)c(=O)n(-c2ccccc2)n1C	none
CC(C)(C)OC(=O)NCCC(=O)N/N=C/c1cccc2nccnc12	BAZ2B block inconclusive, G9a block inconclusive
Cc1ccc(C)c(N=Nc2ccc(O)c3ncccc23)c1	HP1b chromo inh inconclusive, JMJD2A Tudor 8.9µM, BAZ2B block 20µM, G9a block 11µM
CC[C@H](C)[C@H](N)C1=N[C@H](C(=O)N[C@@H](CC(C)C)C(=O)N[C@@H](CCC(=O)O)C(=O)N[C@@H](C(=O)N[C@H]2CCCCNC(=O)[C@@H](CC(N)=O)NC(=O)[C@@H](CC(=O)O)NC(=O)[C@@H](Cc3cnc[nH]3)NC(=O)[C@@H](Cc3ccccc3)NC(=O)[C@@H]([C@@H](C)CC)NC(=O)[C@@H](CCCN)NC2=O)[C@@H](C)CC)CS1	none (no result: HP1b chromo inh, JMJD2A Tudor, BAZ2B block, PLK1 PBD inh)
N/C(=N\OC(=O)CSc1ccccc1)c1ccc([N+](=O)[O-])cc1	HP1b chromo inh inconclusive, JMJD2A Tudor inconclusive, BAZ2B block inconclusive, PLK1 PBD inh 27µM
COC(=O)c1ccc(NCc2c(O)ccc(O)c2Br)cc1Cl	HP1b chromo inh 10µM, JMJD2A Tudor 3.5µM, VDR inh inconclusive, PLK1 PBD inh inconclusive (no result: BAZ2B block, G9a block)
NC(=S)Nc1ccc(C(F)(F)F)cc1Cl	none
Cc1ccc(NS(=O)(=O)c2cccc(C(=O)OCC(=O)NCc3ccco3)c2)cc1	JMJD2A Tudor inconclusive, BAZ2B block 56µM, G9a block inconclusive
O=C(COC(=O)/C=C/c1ccco1)Nc1cc(S(=O)(=O)N2CCOCC2)ccc1Cl	none (no result: BAZ2B block, G9a block)
Cn1c(SCC(N)=O)nnc1-c1ccc(S(=O)(=O)N2CCCC2)cc1	none
Cn1c2cc(B(O)O)sc2c2cnn(Cc3c(F)cccc3F)c(=O)c21	none (no result: HP1b chromo inh, JMJD2A Tudor, VDR inh, PLK1 PBD inh)
CN(C)c1ncc2nc(-c3cc(F)cc(F)c3)c(=O)n(C[C@H]3CCCO3)c2n1	none (no result: HP1b chromo inh, JMJD2A Tudor, BAZ2B block, PLK1 PBD inh)
C=C(C)CSc1nc2ccccc2[nH]1	none
COc1ccc(-c2csc(NC(=O)C3=COCCO3)n2)cc1OC	BAZ2B block inconclusive, G9a block 56µM
c1ccc2c(c1)nc(N1CCCCCC1)c1ccccc12	JMJD2A Tudor 18µM
Nc1ncnc2c1ncn2[C@@H]1O[C@H](C(=O)N[C@H]2c3ccccc3C[C@H]2OC=O)[C@@H](O)[C@H]1O	none (no result: HP1b chromo inh, JMJD2A Tudor, BAZ2B block, VDR inh, G9a block)
C=CC(C1=CC(=O)C(OC)=CC1=O)c1ccc(O)cc1 (stereo unspecified)	G9a block inconclusive (no result: HP1b chromo inh, JMJD2A Tudor, BAZ2B block, PLK1 PBD inh)
CC1CCCC(C)N1/N=C/C=C/c1ccccc1[N+](=O)[O-] (stereo unspecified)	HP1b chromo inh 28µM, JMJD2A Tudor 40µM, BAZ2B block 22µM, G9a block 32µM
COc1ccc(C2(C(=O)c3ccccc3)C(=O)c3ccccc3C2=O)cc1	HP1b chromo inh inconclusive, JMJD2A Tudor 35µM, BAZ2B block 22µM, VDR inh inconclusive, PLK1 PBD inh 12µM (no result: G9a block)
CN1CCN(c2ncc3nc(-c4cn(C)c5ccccc45)c(=O)n(CCC#N)c3n2)CC1	none (no result: HP1b chromo inh, JMJD2A Tudor, BAZ2B block, PLK1 PBD inh)
O=c1oc2ccccc2c(NC2CCCCC2)c1NS(=O)(=O)c1ccc(F)cc1	JMJD2A Tudor inconclusive, VDR inh inconclusive, PLK1 PBD inh 3.4µM
Cc1noc(C)c1COC(=O)/C=C/c1ccc(Cl)cc1	JMJD2A Tudor inconclusive, VDR inh inconclusive, PLK1 PBD inh 12µM
Cc1ccc(Cl)cc1N1CCN(C(=O)c2noc3c2CCCC3)CC1	none (no result: PLK1 PBD inh)
CCNC(=O)C1CC(=O)N(Cc2ccc3c(c2)OCO3)C(=Nc2ccc(OCC)cc2)S1 (stereo unspecified)	BAZ2B block 50µM
CCN(CC)S(=O)(=O)c1cc(NC(=O)CSCc2c(C)noc2C)ccc1C	none (no result: BAZ2B block, G9a block)
Cc1ccc(CN2CCCn3nc(C(=O)NCCN(C)C)cc3C2=O)cc1	none (no result: PLK1 PBD inh)
O=C(Cc1ccc(S(=O)(=O)N2CCOCC2)s1)Nc1nc2c(s1)CCCC2	HP1b chromo inh inconclusive, JMJD2A Tudor 56µM, BAZ2B block 18µM, PLK1 PBD inh inconclusive (no result: G9a block)
CCCCC(=O)Nc1nc(C)c(-c2csc(Nc3cc(OC)ccc3OC)n2)s1	HP1b chromo inh inconclusive, JMJD2A Tudor inconclusive, BAZ2B block inconclusive, G9a block inconclusive
C=CCC(CC=C)(CNC(=O)C(=O)Nc1ccc(Br)cc1)c1ccc(OC)c(OC)c1	none (no result: PLK1 PBD inh)
CCOC(=O)c1cc(S(=O)(=O)N2CCN(c3cc(C)ccc3C)CC2)[nH]n1	BAZ2B block 50.1µM, G9a block 3.98µM (no result: PLK1 PBD inh)
Cc1ccc(NC(=S)Nc2c(C)n(C)n(-c3ccccc3)c2=O)cc1Cl	none
COc1cc(C(=S)N2CCCCC2)ccc1OCC(=O)N1CCCC1	none
CCOC(=O)C1CCCN(c2nc3ccccc3nc2NS(=O)(=O)c2ccc(C)cc2)C1 (stereo unspecified)	none
O=C(NNC(=S)NC(=O)c1ccccc1[N+](=O)[O-])c1ccc(Cl)cc1Cl	G9a block 18µM
C(=N\Nc1nc(-c2ccccc2)cs1)/c1cccnc1	JMJD2A Tudor inconclusive, BAZ2B block inconclusive, G9a block inconclusive
Cc1nc(-c2ccccc2)sc1C(=O)NS(=O)(=O)c1ccc(CN2CCN(c3ccccc3)CC2)cc1	none (no result: HP1b chromo inh, JMJD2A Tudor, BAZ2B block, VDR inh, G9a block)
O=C(COC(=O)c1ccccn1)Nc1nc(-c2cccc([N+](=O)[O-])c2)cs1	BAZ2B block 56µM
COC(=O)c1c(-c2cccc(OC)c2)csc1N	BAZ2B block inconclusive, PLK1 PBD inh inconclusive, G9a block 40µM
